Measurements from PubChem BioAssay AID1233 (SRMLSC, 2008).
Entries with a potency or affinity are not part of this list. Values without a mark were called inactive.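 The calls were made as follows: active = a dose-response curve fit returns a half-maximal inhibitory concentration, extrapolated values included; inactive = the fit returns no such concentration.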

These compounds were tested against HMG-CoA reductase [Enterococcus faecalis] (UniProt Q9FD70) (assay: class II HMG-CoA reductase inhibition potency – biochemical, Enterococcus faecalis, confirmation (AID 1233;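 also: 0% = full reaction carrier wells and 100% = background wells lacking mevalonate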)). Settings: purified E. faecalis HMGR, NADPH absorbance 340 nm kinetics; series mostly up to 100 µM; inhibition: at the top concentration.

| Structure (SMILES) | inhibition [%] |
| --- | --- |
| CCCCN(C(=S)Nc1cccc(C)c1C)c1c(N)n(CCC)c(=O)[nH]c1=O | -2.1 |
| COC(=O)C(C(=O)OC)c1ccc(N)cc1 | 0.61 |
| CC(Sc1nnc(-c2ccccc2)c(-c2ccccc2)n1)C(=O)Nc1ncc(Cl)cc1Cl (configuration not stated) | 2.62 |
| C#CCn1c(-c2cccs2)nc2ccccc21 | -5.36 |
| O=C(Cn1ncc2ccccc21)N1CCN(c2cccc(C(F)(F)F)c2)CC1 | -4.82 |
| Cc1ccc(NC(=S)NC(=O)CC2CC(C)(C)OC2=O)cc1 (configuration not stated) | -9.85 |
| COc1ccc(/C=C/C(=O)NCCNC(=O)c2ccccc2)cc1OC | 0.2 |
| CCOC(=O)c1cnn(-c2nc(-c3ccccc3)cs2)c1C(F)(F)F | -2.29 |
| COc1ccccc1NC(=S)N1CCCc2ccccc21 | 0.02 |
| CN(C)CCCNC(=O)c1cc(C(=O)C2CCCCC2)c[nH]1 | -3.15 |
| CCNC(=O)NC(=O)C(C)OC(=O)c1ccc(-n2nc(SC)sc2=S)cc1 (configuration not stated) | -5.23 |
| FC(F)(F)c1cnc(Oc2ccc(-c3nnco3)cc2)c(Cl)c1 | -1.62 |
| O=C1NC(=O)/C(=C/C(=O)N2CCOCC2)S1 | -3.27 |
| CC[n+]1c(C)n(-c2ccccc2)c2ccc(C(=O)OC)cc21 | -3.04 |
| Cc1nn(Cc2ccc(Cl)cc2)c(Cl)c1/C=N/NC(=O)CNc1ccccc1F | -2.81 |
| CCC(Sc1ccccn1)C(=O)Nc1cccc([N+](=O)[O-])c1 (configuration not stated) | -5.94 |
| Cc1c(Br)c([N+](=O)[O-])nn1C(C)C(=O)Nc1ccc2c(c1)OCO2 (configuration not stated) | -2.77 |
| COc1ccc(-c2nn(-c3ccccc3)cc2/C=N/Nc2cccc(C(=O)O)c2)cc1 | 3.14 |
| CCN1CCN(CCC(=O)Nc2ccc3c(c2)OCO3)CC1 | -5.86 |

| Structure (SMILES) | inhibition [%] |
| --- | --- |
| COc1ccc(CN2CCN(CCC(C)C)C(CCO)C2)cc1Cn1cccn1 (configuration not stated) | -0.88 |
| Cc1cccnc1NC(=O)Cn1nc([N+](=O)[O-])cc1C | -11.3 |
| Cc1cc(NC(=O)c2c(F)cccc2Cl)no1 | -2.21 |
| Brc1ccc(CSc2nnc3ccccn23)cc1 | -5.51 |
| O=C(NCc1ccc2[nH]c3c(c2c1)CCCC3)c1ccc(S(=O)(=O)N2CCCC2)cc1 | 0.84 |
| CCC(=O)Nc1ccc2c(c1)nc(CN1CCCCC1)n2C | -3.15 |
| CCOC(=O)C1=C(COc2ccc(F)cc2Cl)NC(=O)NC1c1cc(C)ccc1C (configuration not stated) | -5.48 |
| CC(=O)N(C)c1nc(N)n(-c2ccccc2)n1 | -3.93 |
| COCCn1c(=N)c(C(=O)NCc2ccco2)cc2c(=O)n3cc(C)ccc3nc21 | -6.17 |
| CCc1ccc(NC(=O)CN2C(=O)C(=O)N(Cc3ccccc3)C2=O)cc1 | -2.36 |
| O=C(CNC(=O)c1ccc(S(=O)(=O)N2CCCC2)cc1)N/N=C/c1ccc(Cl)cc1 | -7.1 |
| COCCNC(=O)C(c1ccccc1C)N(C(=O)Cn1nnc2ccccc21)c1cccnc1 (configuration not stated) | -7.56 |
| O=C(COC(=O)Cc1c(Cl)cccc1Cl)NCCC1=CCCCC1 | -4.75 |
| CCOc1ccc(-c2[nH]ncc2Oc2ccccc2OCC)c(O)c1 | -7.1 |
| CC1CCCC(NC(=O)CN(C)S(=O)(=O)c2cnc[nH]2)C1C (configuration not stated) | -7.41 |
| O=[N+]([O-])c1ccc(C(=Nc2cccc3ccccc23)N2CCOCC2)cc1 | -4.3 |
| C=CCn1cnc2c(nnn2-c2ccc(Cl)cc2)c1=O | -3.27 |
| Cc1ccc(NC(=O)c2cc(S(=O)(=O)NCCC3=CCCCC3)ccc2F)cc1 | -1.4 |
